ERa SRC1 inh – blocks coactivator binding to human estrogen receptor alpha; P03372; TR-FRET ER-alpha LBD / SRC-1 peptide, estradiol-bound; inhibition, % at 25.6 µM; 1.7% of 86,000 active; in the data active = inhibition above about 50%
Calb biofilm kill – kills Candida albicans biofilms; C. albicans biofilm + clotrimazole, Alamar Blue; inhibition, % at 6 µM; 0.14% of 85,000 active;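 active = inhibition above 20%; inactive = inhibition below 20%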;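 also: preformed 24 hr biofilms exposed to compound for 48 hr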
ERb SRC1 inh – blocks coactivator binding to human estrogen receptor beta | Q92731 | TR-FRET ER-beta LBD / SRC1-Cy5 peptide binding; receptor agonist-loaded with 1 µM estradiol | 1.3% of 86,000 active | inhibition, % at 25.6 µM | AID 633;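 active = compounds whose percent inhibition of the receptor-coactivator binding signal exceeds about 50% in the single-dose screen, limit read from the data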
Target sequence (Q92731 whole entry, looked up, the tested form may be a part): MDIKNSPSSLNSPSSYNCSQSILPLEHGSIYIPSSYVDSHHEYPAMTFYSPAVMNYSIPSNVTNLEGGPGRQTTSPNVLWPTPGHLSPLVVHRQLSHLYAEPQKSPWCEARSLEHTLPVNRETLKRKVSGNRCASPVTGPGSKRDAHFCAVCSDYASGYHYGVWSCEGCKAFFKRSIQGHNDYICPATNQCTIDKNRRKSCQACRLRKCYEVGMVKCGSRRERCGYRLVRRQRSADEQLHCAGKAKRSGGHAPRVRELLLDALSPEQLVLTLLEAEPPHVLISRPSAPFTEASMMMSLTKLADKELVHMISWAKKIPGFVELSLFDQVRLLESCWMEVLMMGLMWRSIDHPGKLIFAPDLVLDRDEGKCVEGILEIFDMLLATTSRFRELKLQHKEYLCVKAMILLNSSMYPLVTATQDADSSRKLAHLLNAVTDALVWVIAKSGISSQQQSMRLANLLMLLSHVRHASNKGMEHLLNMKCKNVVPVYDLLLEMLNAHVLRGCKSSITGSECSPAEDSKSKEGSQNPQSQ
ERa coact pot – enhances coactivator binding to human estrogen receptor alpha | coactivator binding (% of control), % at 25.6 µM | AID 639 | 1.3% of 86,000 active | TR-FRET ERalpha-LBD/SRC-Cy5 coactivator binding, 2 h; 100 = basal binding, no effect | P03372; in the data active = activity above about 200%;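 also: binding measured in presence of low estradiol as agonist stimulus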
Smad3 inh – blocks human Smad3 binding to FoxH1 peptide | P84022 | TR-FRET Smad3/Dy647-FoxH1 peptide binding, europium anti-His | inhibition, % at 25 µM | 0.29% of 88,000 active | AID 630;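 active = compounds that reduce the energy-transfer binding signal between the protein and its labelled peptide by more than half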
A number is an active result; [ ] = remark or other dose. Rows were chosen to be rich in hits. Some 3.6% of all compounds tested hit in one or more screens of this group.

Results for CCCCSc1cnn(-c2ccccc2)c(=O)c1SCCCC ?
ERa SRC1 inh: inactive; Calb biofilm kill: inactive; ERb SRC1 inh: inactive; ERa coact pot: 202; Smad3 inh: inactive

How did COc1ccc2oc(=O)c(-c3nnc(NCc4ccco4)s3)cc2c1 do in these assays?
ERa SRC1 inh: inactive; Calb biofilm kill: inactive; ERb SRC1 inh: 57.3[fluorescence artefact?]; ERa coact pot: inactive; Smad3 inh: inactive

What do the screens show for `O=C(Nc1ccccc1)c1ccc(N2CCN(c3ccccn3)CC2)c(S(=O)(=O)N2CCOCC2)c1`?
ERa SRC1 inh: inactive; Calb biofilm kill: inactive; ERb SRC1 inh: inactive; ERa coact pot: 340.3[fluorescence artefact?]; Smad3 inh: inactive

How did O=C(C1CCC(=O)N1C1CCCCC1)N1CCN(c2ccc(F)cc2)CC1 (centres undefined) do in these assays?
ERa SRC1 inh: inactive; Calb biofilm kill: inactive; ERb SRC1 inh: inactive; ERa coact pot: inactive; Smad3 inh: inactive

Results for CN(C(=O)CN1CCC(NC(=O)C2CCCCC2)CC1)C1CCCCC1 ?
ERa SRC1 inh: inactive; Calb biofilm kill: inactive; ERb SRC1 inh: inactive; ERa coact pot: 211[fluorescence artefact?]; Smad3 inh: inactive

How did Cc1cc(NC(=O)c2c(F)cccc2F)n(-c2nc3ccccc3[nH]2)n1 do in these assays?
ERa SRC1 inh: inactive; Calb biofilm kill: inactive; ERb SRC1 inh: inactive; ERa coact pot: inactive; Smad3 inh: inactive

How did C[C@H]1[C@H](C)CC[C@@]2(C(=O)O)CC[C@@]3(C)C(=CC[C@H]4[C@]5(C)C[C@H](O)[C@@H](O)[C@@](C)(CO)[C@H]5[C@H](O)C[C@@]43C)[C@H]12 do in these assays?
Smad3 inh: 86

Results for COc1ccc2oc(=O)c(-c3nc4ccccc4o3)cc2c1 ?
ERa SRC1 inh: inactive; Calb biofilm kill: inactive; ERb SRC1 inh: inactive; ERa coact pot: inactive; Smad3 inh: inactive

What do the screens show for `COc1ccc(S(=O)(=O)N2CCCC(C(=O)N3CCOCC3)C2)cc1C` (centres undefined)?
ERa SRC1 inh: inactive; Calb biofilm kill: inactive; ERb SRC1 inh: inactive; ERa coact pot: inactive; Smad3 inh: inactive

Results for CCN1CCCC1CNC(=O)c1nn(-c2ccc(C)cc2)c(=O)c2c1c1ccccc1n2C (centres undefined) ?
ERa SRC1 inh: inactive; Calb biofilm kill: inactive; ERb SRC1 inh: inactive; ERa coact pot: inactive; Smad3 inh: inactive

Results for COc1cccc(C(=O)Nc2c(C(N)=O)oc3ccccc23)c1 ?
ERa SRC1 inh: inactive; Calb biofilm kill: inactive; ERb SRC1 inh: 90.2[fluorescence artefact?]; ERa coact pot: inactive; Smad3 inh: inactive

How did COc1ccccc1C(=O)Nc1cc2ccccc2oc1=O do in these assays?
ERa SRC1 inh: inactive; Calb biofilm kill: inactive; ERb SRC1 inh: inactive; ERa coact pot: inactive; Smad3 inh: inactive

How did O=C(NCc1ccco1)C1Cc2ccccc2CN1S(=O)(=O)c1ccccc1F (centres undefined) do in these assays?
ERa SRC1 inh: inactive; Calb biofilm kill: inactive; ERb SRC1 inh: inactive; ERa coact pot: 202[fluorescence artefact?]; Smad3 inh: inactive

Results for CCOc1ccc(N=C2NC(=O)S/C2=C\c2ccc(OC)cc2)cc1 ?
ERa SRC1 inh: 67.2; Calb biofilm kill: inactive; ERb SRC1 inh: 50.5; ERa coact pot: inactive; Smad3 inh: inactive

What do the screens show for `CCC(=O)Nc1nonc1-c1nc2ccccc2n1N(C(=O)CC)C(=O)CC`?
ERa SRC1 inh: 59; Calb biofilm kill: inactive; ERb SRC1 inh: inactive; ERa coact pot: inactive; Smad3 inh: inactive

What do the screens show for `Cc1cccc(C)c1OCCn1nc(C(=O)O)c2ccccc2c1=O`?
ERa SRC1 inh: inactive; Calb biofilm kill: inactive; ERb SRC1 inh: inactive; ERa coact pot: inactive; Smad3 inh: inactive

Results for CS/C(=N\S(=O)(=O)c1cccs1)NC(=O)CSc1nc2ccccc2s1 ?
ERa SRC1 inh: inactive; Calb biofilm kill: inactive; ERb SRC1 inh: inactive; ERa coact pot: inactive; Smad3 inh: inactive

How did CC1(C)S[C@H]2[C@H](NC(=O)Cc3ccccc3)C(=O)N2[C@@H]1C(=O)O do in these assays?
Smad3 inh: inactive

How did CC(=O)c1sc2nc(=O)c(C)nn2c1C do in these assays?
ERa SRC1 inh: inactive; Calb biofilm kill: inactive; ERb SRC1 inh: inactive; ERa coact pot: inactive; Smad3 inh: inactive

Results for CCn1c2ccccc2c2cc(C3C(C#N)=C(C)NC(C)=C3C#N)ccc21 ?
ERa SRC1 inh: inactive; Calb biofilm kill: inactive; ERb SRC1 inh: inactive; ERa coact pot: 215; Smad3 inh: inactive

What do the screens show for `O=C(NCCCN1CCN(c2cccc(Cl)c2)CC1)c1ccc(N2CCCC2=O)cc1`?
ERa SRC1 inh: inactive; Calb biofilm kill: inactive; ERb SRC1 inh: inactive; ERa coact pot: inactive; Smad3 inh: inactive

What do the screens show for `O=C(Cn1c(NCCO)nc2ccccc21)NCCc1ccc(F)cc1`?
ERa SRC1 inh: inactive; Calb biofilm kill: inactive; ERb SRC1 inh: inactive; ERa coact pot: inactive; Smad3 inh: inactive

How did Cc1cc(SC(C)C(=O)Nc2c(C)n(C)n(-c3ccccc3)c2=O)nc2ccccc12 (centres undefined) do in these assays?
ERa SRC1 inh: inactive; Calb biofilm kill: inactive; ERb SRC1 inh: inactive; ERa coact pot: inactive; Smad3 inh: inactive

How did Cn1c(=O)[nH]c(=O)c2c1nc(SCC(O)CO)n2Cc1ccccc1Cl (centres undefined) do in these assays?
ERa SRC1 inh: inactive; Calb biofilm kill: inactive; ERb SRC1 inh: inactive; ERa coact pot: inactive; Smad3 inh: inactive

How did CC(C)=C[C@H]1[C@H](C(=O)Oc2ccccc2C(C)C)C1(C)C do in these assays?
Smad3 inh: inactive

How did CCc1nc(SCC(=O)N2CCCc3ccccc32)c2oc3ccccc3c2n1 do in these assays?
ERa SRC1 inh: inactive; Calb biofilm kill: inactive; ERb SRC1 inh: inactive; ERa coact pot: inactive; Smad3 inh: inactive

How did Cc1cccc(S(=O)(=O)c2c(N)n(/N=C/c3ccco3)c3nc4ccccc4nc23)c1 do in these assays?
ERa SRC1 inh: inactive; Calb biofilm kill: inactive; ERb SRC1 inh: inactive; ERa coact pot: 253; Smad3 inh: inactive

Results for c1ccc(-c2nn3c(Cn4nnc5ccccc54)nnc3s2)nc1 ?
ERa SRC1 inh: 84.5[fluorescence artefact?]; Calb biofilm kill: inactive; ERb SRC1 inh: inactive; ERa coact pot: inactive; Smad3 inh: inactive

Results for c1ccc2c[n+](CCCC[n+]3ccc4ccccc4c3)ccc2c1 ?
Smad3 inh: 51

Results for Cc1cc(SCC(=O)Nc2ccccc2)nc(C)n1 ?
ERa SRC1 inh: 72.3[fluorescence artefact?]; Calb biofilm kill: inactive; ERb SRC1 inh: inactive; ERa coact pot: inactive; Smad3 inh: inactive

Results for Cc1ccc(C(=O)Nc2nc(-c3cccnc3)cs2)o1 ?
ERa SRC1 inh: inactive; Calb biofilm kill: inactive; ERb SRC1 inh: 50.6; ERa coact pot: inactive; Smad3 inh: inactive

Results for CCOC(=O)c1c(NC(=O)CSc2nc3c(c(=O)n(C)c(=O)n3C)n2CC)sc(C)c1C ?
ERa SRC1 inh: inactive; Calb biofilm kill: inactive; ERb SRC1 inh: inactive; ERa coact pot: inactive; Smad3 inh: inactive

What do the screens show for `O=C(CCN1C(=O)c2ccccc2C1=O)Nc1ccc(F)cc1`?
ERa SRC1 inh: 85[fluorescence artefact?]; Calb biofilm kill: inactive; ERb SRC1 inh: inactive; ERa coact pot: inactive; Smad3 inh: inactive

How did CCCCNC(=O)Nc1ccon1 do in these assays?
ERa SRC1 inh: inactive; Calb biofilm kill: inactive; ERb SRC1 inh: 99[fluorescence artefact?]; ERa coact pot: inactive; Smad3 inh: inactive
